Measured values published in PubChem BioAssay AID1159580 (chemical genetic matrix, 2015).
The campaign covered roughly 5,500 compounds. About 2,000 (36%) were called active. Inconclusive results (about 18%) are left out. Rule as the data show it: active = normalized growth mostly below about 0.91 (no sharp cut-off); inconclusive = no clear call, values can overlap the other calls; inactive = mostly above about 0.92. Some of the results follow.

Assay: chemical genetic growth profiling, strain panel (AID 1159580);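 also: tested at 20 µM; growth read once vehicle control cultures reached saturation at 30 °C; 1 = growth at the plate median or of vehicle wells; lower values mean less growth of the strain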
Details: growth OD
[1] = S. cerevisiae deletion strains, locus YAL013W, strain DEP1, active compounds read low
[2] = S. cerevisiae deletion strains, locus YBR229C, strain ROT2, active compounds read low
[3] = S. cerevisiae deletion strains, locus YDL101C, strain DUN1, active compounds read low
[4] = S. cerevisiae deletion strains, locus YDL134C, strain PPH21, active compounds read low
[5] = S. cerevisiae deletion strains, locus YDR150W, strain NUM1, active compounds read low
[6] = S. cerevisiae deletion strains, locus YEL061C, strain CIN8, active compounds read low
[7] = S. cerevisiae deletion strains, locus YGR078C, strain PAC10, active compounds read low
[8] = S. cerevisiae deletion strains, locus YHR030C, strain SLT2, active compounds read low
[9] = S. cerevisiae deletion strains, locus YJR043C, strain POL32, active compounds read low
[10] = S. cerevisiae deletion strains, locus YJR075W, strain HOC1, active compounds read low
[11] = S. cerevisiae deletion strains, locus YKL190W, strain CNB1, active compounds read low
[12] = S. cerevisiae deletion strains, locus YLR039C, strain RIC1, active compounds read low
[13] = S. cerevisiae deletion strains, locus YLR262C, strain YPT6, active compounds read low
[14] = S. cerevisiae deletion strains, locus YMR263W, strain SAP30, active compounds read low
[15] = S. cerevisiae deletion strains, locus YMR307W, strain GAS1, active compounds read low
[16] = S. cerevisiae deletion strains, locus YNL153C, strain GIM3, active compounds read low
[17] = S. cerevisiae deletion strains, locus YNL322C, strain KRE1, active compounds read low
[18] = S. cerevisiae deletion strains, locus YOL006C, strain TOP1, active compounds read low
[19] = S. cerevisiae deletion strains, locus YPL055C, strain LGE1, active compounds read low
[20] = S. cerevisiae deletion strains, locus YPL241C, strain CIN2, active compounds read low
[21] = S. cerevisiae strains, strain wild type, active compounds read low

Measured: normalized growth

CNC(=S)NN=C(N)c1ccccn1
inactive: [1] 1.02 | [2] 1.02 | [3] 0.972 | [4] 0.963 | [5] 1.04 | [6] 0.93 | [7] 1.01 | [8] 0.786 | S. cerevisiae deletion strains, locus YHR087W, strain rtc3, active compounds read low 1.05 | S. cerevisiae deletion strains, locus YJL187C, strain SWE1, active compounds read low 1.01 | [9] 1.01 | [10] 1.01 | S. cerevisiae deletion strains, locus YLR058C, strain SHM2 (second series), active compounds read low 1.01 | S. cerevisiae deletion strains, locus YMR219W, strain ESC1, active compounds read low 1.01 | [14] 1.01 | [16] 0.989 | [17] 1.04 | [19] 1.03 | S. cerevisiae deletion strains, locus YPR135W, strain CTF4, active compounds read low 0.7
active: [11] 0.521 | [12] 0.519 | S. cerevisiae deletion strains, locus YLR085C, strain ARP6, active compounds read low 0.484 | [13] 0.698 | S. cerevisiae deletion strains, locus YML094W, strain GIM5, active compounds read low 0.831 | [15] 0.525 | S. cerevisiae deletion strains, locus YNL298W, strain CLA4 (second series), active compounds read low 0.75 | S. cerevisiae deletion strains, locus YNR030W, strain Alg12, active compounds read low 0.669 | [18] 0.167 | [20] 0.682 | [21] 0.64

O=C1CC(c2ccc(O)cc2)Oc2ccccc21 (stereo unspecified)
active: [1] 0.894 | S. cerevisiae deletion strains, locus YCL029C, strain bik1, active compounds read low 0.858 | S. cerevisiae deletion strains, locus YDL035C, strain GPR1, active compounds read low 0.844 | S. cerevisiae deletion strains, locus YDL074C, strain BRE1, active compounds read low 0.632 | [3] 0.862 | [4] 0.798 | S. cerevisiae deletion strains, locus YDL192W, strain arf1, active compounds read low 0.818 | S. cerevisiae deletion strains, locus YDR101C, strain arx1, active compounds read low 0.865 | S. cerevisiae deletion strains, locus YDR162C, strain NBP2, active compounds read low 0.489 | S. cerevisiae deletion strains, locus YDR318W, strain mcm21, active compounds read low 0.746 | S. cerevisiae deletion strains, locus YDR388W, active compounds read low 0.897 | S. cerevisiae deletion strains, locus YDR502C, strain sam2, active compounds read low 0.815 | [6] 0.879 | S. cerevisiae deletion strains, locus YER110C, active compounds read low 0.855 | S. cerevisiae deletion strains, locus YER155C, strain BEM2, active compounds read low 0.769 | S. cerevisiae deletion strains, locus YER167W, strain BCK2, active compounds read low 0.687 | S. cerevisiae deletion strains, locus YGL086W, strain mad1, active compounds read low 0.848 | S. cerevisiae deletion strains, locus YGL248W, strain PDE1, active compounds read low 0.795 | [7] 0.694 | S. cerevisiae deletion strains, locus YGR135W, strain pre9, active compounds read low 0.787 | S. cerevisiae deletion strains, locus YGR229C, strain SMI1, active compounds read low 0.538 | S. cerevisiae deletion strains, locus YGR252W, strain gcn5, active compounds read low 0.718 | [8] 0.704 | S. cerevisiae deletion strains, locus YHR079C, strain IRE1 (second series), active compounds read low 0.8 | S. cerevisiae deletion strains, locus YHR094C, strain hxt1, active compounds read low 0.917 | S. cerevisiae deletion strains, locus YHR129C, strain ARP1, active compounds read low 0.795 | S. cerevisiae deletion strains, locus YIL066C, strain RNR3, active compounds read low 0.851 | S. cerevisiae deletion strains, locus YIR030C, strain dcg1, active compounds read low 0.86 | S. cerevisiae deletion strains, locus YJL095W, strain BCK1, active compounds read low 0.386 | S. cerevisiae deletion strains, locus YJL134W, strain LCB3, active compounds read low 0.919 | S. cerevisiae deletion strains, locus YJL168C, strain set2, active compounds read low 0.926 | S. cerevisiae deletion strains, locus YJL187C, strain SWE1 (second series), active compounds read low 0.817 | [9] 0.76 | [10] 0.755 | S. cerevisiae deletion strains, locus YKL068W, active compounds read low 0.924 | S. cerevisiae deletion strains, locus YKL085W, strain MDH1 (second series), active compounds read low 0.923 | S. cerevisiae deletion strains, locus YKL085W, strain MDH1, active compounds read low 0.923 | [11] 0.874 | S. cerevisiae deletion strains, locus YKR001C, strain vps1, active compounds read low 0.598 | [12] 0.479 | S. cerevisiae deletion strains, locus YLR058C, strain SHM2, active compounds read low 0.829 | [13] 0.498 | S. cerevisiae deletion strains, locus YLR268W, strain sec22, active compounds read low 0.784 | S. cerevisiae deletion strains, locus YLR330W, strain CHS5, active compounds read low 0.82 | S. cerevisiae deletion strains, locus YLR342W, strain FKS1 (second series), active compounds read low 0.563 | S. cerevisiae deletion strains, locus YLR418C, strain cdc73, active compounds read low 0.471 | S. cerevisiae deletion strains, locus YML016C, strain PPZ1, active compounds read low 0.905 | S. cerevisiae deletion strains, locus YML032C, strain rad52, active compounds read low 0.696 | S. cerevisiae deletion strains, locus YML124C, strain tub3, active compounds read low 0.918 | S. cerevisiae deletion strains, locus YMR078C, strain ctf18, active compounds read low 0.808 | S. cerevisiae deletion strains, locus YMR223W, strain ubp8, active compounds read low 0.807 | [14] 0.823 | [15] 0.56 | S. cerevisiae deletion strains, locus YNL067W, strain RPL9B, active compounds read low 0.81 | [16] 0.837 | S. cerevisiae deletion strains, locus YNL233W, strain BNI4, active compounds read low 0.73 | S. cerevisiae deletion strains, locus YNL250W, strain rad50, active compounds read low 0.876 | S. cerevisiae deletion strains, locus YNL271C, strain bni1, active compounds read low 0.915 | S. cerevisiae deletion strains, locus YNL298W, strain CLA4, active compounds read low 0.903 | S. cerevisiae deletion strains, locus YNL307C, strain MCK1, active compounds read low 0.176 | [17] 0.9 | [18] 0.462 | S. cerevisiae deletion strains, locus YOL147C, strain pex11, active compounds read low 0.662 | S. cerevisiae deletion strains, locus YOR136W, strain idh2, active compounds read low 0.92 | S. cerevisiae deletion strains, locus YOR144C, strain elg1, active compounds read low 0.911 | S. cerevisiae deletion strains, locus YOR184W, strain ser1, active compounds read low 0.465 | S. cerevisiae deletion strains, locus YOR316C, strain cot1, active compounds read low 0.916 | [19] 0.712 | S. cerevisiae deletion strains, locus YPR119W, strain clb2, active compounds read low 0.89 | S. cerevisiae deletion strains, locus YPR163C, strain tif3, active compounds read low 0.451 | S. cerevisiae deletion strains, strain wtn01, active compounds read low 0.807 | [21] 0.838
inactive: S. cerevisiae deletion strains, locus YBR021W, strain FUR4, active compounds read low 0.896 | [2] 0.918 | S. cerevisiae deletion strains, locus YDL185W, strain tfp1, active compounds read low 0.907 | [5] 0.919 | S. cerevisiae deletion strains, locus YGL078C, strain dbp3, active compounds read low 0.944 | S. cerevisiae deletion strains, locus YHR200W, strain rpn10, active compounds read low 0.924 | S. cerevisiae deletion strains, locus YIL073C, strain SPO22, active compounds read low 0.786 | S. cerevisiae deletion strains, locus YIL125W, strain kgd1, active compounds read low 0.94 | S. cerevisiae deletion strains, locus YKL009W, strain mrt4, active compounds read low 0.976 | S. cerevisiae deletion strains, locus YLR102C, strain apc9, active compounds read low 0.928 | S. cerevisiae deletion strains, locus YLR371W, strain rom2, active compounds read low 0.927 | S. cerevisiae deletion strains, locus YNL128W, strain TEP1, active compounds read low 0.923 | S. cerevisiae deletion strains, locus YNR052C, strain pop2, active compounds read low 0.92 | S. cerevisiae deletion strains, locus YOL012C, strain htz1 0.38 | S. cerevisiae deletion strains, locus YOR061W, strain CKA2, active compounds read low 0.931 | S. cerevisiae deletion strains, locus YOR069W, strain VPS5, active compounds read low 0.946 | [20] 0.935 | S. cerevisiae deletion strains, locus YPR141C, strain kar3, active compounds read low 0.923 | S. cerevisiae deletion strains, locus YPR167C, strain met16, active compounds read low 0.93
